Growth data for 36 molecules are collected here from PubChem BioAssay (NCI).

Compounds without any hit were thinned out: in the full panel of roughly 83,000, 20% have a hit.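 Single-dose data. Exposure time 48 hours. Values below 10 considered active.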 A number with no mark means an inactive call. The source made the active and inactive calls.

The assay concerns OVCAR-3 ovarian. As to the kind of experiment: NCI-60 one-dose screen, 48 h (100 = growth as untreated, 0 = no growth, -100 = all killed). The note with it: 10 µM.
Regarding `Nc1nc(-c2ccccc2)cc(-c2cc3ccccc3nc2Cl)n1`, the growth was 67.7%.

For `O=C(Cn1cc(CSc2nnc3oc4ccccc4n23)nn1)Nc1ccc(Br)cc1`, the growth was 87%.

Turning to `O=c1oc2ccc(-c3ccc(F)cc3F)cc2c(=O)n1-c1ccc(F)c(Cl)c1`, the growth was 3.83% (active).

With `CN1CCN(c2ccc(Nc3nc(NCCCNC(=O)c4ccc(F)cc4)c4sccc4n3)cc2)CC1`, the growth was 61.6%.

For the molecule `CO[C@@H]1CSS[C@H]1Cn1nc(-c2ccc(Oc3ccccc3)cc2)c2c(N)ncnc21`, the growth was 104%.

With `CC(=O)Nc1ccc(-n2cnc3cc(-c4ccc(O)cc4)ccc32)cc1C`, the growth is 80.3%.

With `COC(=O)CC1CC1C1Cc2c(nc(N(C)S(C)(=O)=O)nc2C(C)C)-c2ccc(F)cc21` (stereo unspecified), the growth is 97.5%.

For the molecule `CC(=O)Nc1nc(-c2ccc(N3CCN(C)CC3)c(NS(=O)(=O)c3ccc(C(F)(F)F)cc3)c2)cs1`, the growth was -3.33% (active).

`Cc1ccc(-c2ccc(SCC(=O)Nc3ccc(Cl)c(C(F)(F)F)c3)nn2)cc1`: the growth is 2.46% (active).

On to `c1ccc(C(=C(c2ccc(OCCN3CCCCC3)cc2)c2ccc(OCCN3CCCCC3)cc2)C2CCCC2)cc1`, for which the growth is -92.9% (active).

For the molecule `O=C(O)CCCCCCCCCCN1C(=O)/C(=C/c2cnc(-c3ccccc3)s2)SC1=S`, the growth was 102%.

`CCN(CC)CCOc1ccc(C(=C(C)c2ccccc2)c2ccc(OCCN(CC)CC)cc2)cc1`: the growth is -7.71% (active).

As to `Cc1ccc(C(=O)Nc2ccc(-n3c(C)nc4c(cnn4-c4ccccc4)c3=O)cc2)cc1`, the growth is 97%.

Consider `COc1ccc2[nH]c(O)c(N=NC(=O)COc3ccc(NC(=O)Nc4ccc(Cl)c(Cl)c4)cc3)c2c1`, for which the growth is -44.5% (active).

`O=C1NC(=NC23CC4CC(CC(C4)C2)C3)N/C1=C\c1ccc2ncccc2n1`: the growth is -22.3% (active).

On to `COC(=O)C(Cc1ccc(O)c(O)c1)NC(=O)C(CSC/C=C(\C)CCCC(C)CCCC(C)CCCC(C)C)NC(C)=O` (stereo unspecified), for which the growth was 34.8%.

As for `O=C(Nc1ccncc1)c1ccc(-n2c(=O)[nH]c3ccccc3c2=O)cc1`, the growth is 113%.

As to `CCCCCc1ccc(S(=O)(=O)N(C(C)=O)c2cc(-c3csc(N(C)C(C)=O)n3)ccc2N2CCN(C)CC2)cc1`, the growth was 44.7%.

For `COc1ccc(-c2ccc(/C=N/NC(=O)c3[nH]c4ccc(Br)cc4c3-c3ccccc3)s2)cc1`, the growth was 97.5%.

In the case of `CC(C)CCSc1nc(NC2CC2)c(C#N)c(-c2ccc(C(C)C)cc2)n1`, the growth is 117%.

For `O=C(Nc1nc2ccc([N+](=O)[O-])cc2s1)Nc1ccccc1I`, the growth is 14.4%.

Consider `Cc1ccc(CSc2nc(Cl)c(C#N)c(-c3ccc(F)cc3)n2)cc1`, for which the growth was 86.3%.

`CCN1CCN(c2ccc(NC(=O)Nc3ccc(-c4cc(C(=O)NC)c5ncccc5n4)cc3)cc2C(F)(F)F)CC1`: the growth was -100% (active).

`COc1ccccc1NCc1ccc(CO)n1-c1ccc(C)cc1`: the growth is 95.6%.

On to `CCCCCCCCCCCCCCCCCCCC(=O)NCCc1c[nH]c2ccc(OC(=O)NOCCOCCOCCOCCOCCOCCOCCOCCOCCOCCOCCOCCOCCOCCOCCOCCOCCOCCOCCOCCOCCOCCOC)cc12`, for which the growth is 11.8%.

`CC(=O)NCC1=C(C)C=C2C(=O)[C@](C)(O)C3(CC3)C(C)=C21`: the growth is -19.9% (active).

Consider `Cc1cccc2cc(-c3cc(-c4ccccc4)nc(=S)[nH]3)c(Cl)nc12`, for which the growth is 107%.

With `CO[C@H]1CSS[C@@H]1Cn1nc(-c2ccc(Oc3ccccc3)cc2)c2c(N)ncnc21`, the growth is 61.2%.

Take `CNC(=O)c1cc(-c2ccc(NC(=O)Nc3ccc(C)cc3)cc2)nc2cccnc12`: the growth was 105%.

Turning to `O=C(Cn1cc(CSc2nnc3oc4ccccc4n23)nn1)Nc1cccc(Cl)c1`, the growth is 78.5%.

With `O=C(Nc1cc(Cl)cc(Cl)c1)Nc1cc(Cl)cc(Cl)c1`, the growth was -31.5% (active).

Take `C=CC(=O)Nc1ccc(C(=O)/C=C/c2ccc(N(C)CCF)cc2)c(O)c1`: the growth is -69% (active).

Regarding `CC(=C(c1ccc(OCCN2CCCCCC2)cc1)c1ccc(OCCN2CCCCCC2)cc1)c1ccc(Cl)cc1`, the growth is -92.6% (active).

Consider `Cc1ccc(C(C)C)cc1NC(=O)c1ccccc1O`, for which the growth was 29.9%.

In the case of `C=CC(=O)Nc1nc(-c2cccc(NS(=O)(=O)c3cccc4c(N(C)C)cccc34)c2)cs1`, the growth was -69.4% (active).

As to `CC(C)NC(=O)c1cc(-c2ccc(NC(=O)Nc3ccc(N4CCN(C)CC4)c(C(F)(F)F)c3)cc2)nc2cccnc12`, the growth is -84.9% (active).
